Sequences and labels used below:
B1: unnamed (peptide)
chain: AMNDILAQV
B2: unnamed (peptide)
chain: KLDFANNVQL
B3: unnamed (peptide)
chain: ALLDQLHTL
B4: unnamed (peptide)
chain: FLSELTQQL
B5: unnamed (peptide)
chain: VLHELTFQA
B6: unnamed (peptide)
chain: FVADGIFKA
B7: unnamed (peptide)
chain: VLAPHLTRA
B8: unnamed (peptide)
chain: FLSDGTIISV
B9: unnamed (peptide)
chain: RLAEALPKQSV
B10: unnamed (peptide)
chain: GVIDGHIYAV
B11: unnamed (peptide)
chain: SLFPGKLEV
B12: unnamed (peptide)
chain: GLLQINDKIAL
B13: unnamed (peptide)
chain: RLQEEINEV
B14: unnamed (peptide)
chain: YQLEAEFVGV
B15: unnamed (peptide)
chain: SLLGGVLRV
B16: unnamed (peptide)
chain: TLSDLRVYL
B17: unnamed (peptide)
chain: ALFPERITV
B18: unnamed (peptide)
chain: YLDIKGLLDV
B19: unnamed (peptide)
chain: TLLDPNEKYLL
B20: unnamed (peptide)
chain: RLWNETVEL
B21: unnamed (peptide)
chain: SIAPRMMSV
B22: unnamed (peptide)
chain: FTQDSNYLL
B23: unnamed (peptide)
chain: HIADVSHFI
B24: unnamed (peptide)
chain: RIADGLPVAV
B25: unnamed (peptide)
chain: VLADQEVRL
B26: unnamed (peptide)
chain: GLNEEIARV
B27: unnamed (peptide)
chain: IQDDMQTLYV
B28: unnamed (peptide)
chain: ILANDGVLLAA
B29: unnamed (peptide)
chain: FLIPIYHQV
B30: unnamed (peptide)
chain: SLIRNLEQL
B31: unnamed (peptide)
chain: KLLDIPGLEV
B32: unnamed (peptide)
chain: YLKDLIEEV
B33: unnamed (peptide)
chain: YQIAEQFRV
B34: unnamed (peptide)
chain: IAPPVPLKA
B35: unnamed (peptide)
chain: ILSGVIRSV
B36: unnamed (peptide)
chain: LLYDGKLSSA

Over roughly 1,100 sequences, “thermal melting temperature (Tm) of peptide-HLA complex” has its median near 58; the lowest 2% begin near 42. This is one part of a sample in which the lowest values are shown more often than they occur.
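Further: lysates heated 10 min at 37–73 °C, complexes pulled down with pan-HLA I antibody, peptide signal by DIA-MS relative to 37 °C, Tm where half the complex is unfolded.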

The experiment concerns the target HLA-A*02:01. In words: thermal melting temperature (Tm) of peptide-HLA complex; higher = more thermostable pHLA complex. The settings on record: C1R-A*02:01.
B1 showed a thermal melting temperature of 62.2 °C.

Take B2: the thermal melting temperature came out at 50.3 °C.

Sequence B3 registered a thermal melting temperature of 62.5 °C.

With B4, the thermal melting temperature worked out at 59.5 °C.

The sequence B5 gave a thermal melting temperature of 60.4 °C.

On to B6, for which the thermal melting temperature was found to be 41.1 °C.

B7 returned a thermal melting temperature of 53 °C.

For B8, the thermal melting temperature came to 57.5 °C.

On to B9, for which the thermal melting temperature was found to be 41.8 °C.

As for B10, the thermal melting temperature was found to be 61.7 °C.

Regarding B11, the thermal melting temperature came out at 60.4 °C.

Regarding B12, the thermal melting temperature came out at 41.7 °C.

Consider B13, for which the thermal melting temperature worked out at 55.3 °C.

The sequence B14 registered a thermal melting temperature of 58.7 °C.

The sequence B15 yielded a thermal melting temperature of 55.7 °C.

B16: the thermal melting temperature was 64.7 °C.

B17 displayed a thermal melting temperature of 61.6 °C.

The sequence B18 came in with a thermal melting temperature of 56 °C.

As for B19, the thermal melting temperature is 61.3 °C.

As to B20, the thermal melting temperature was 63.7 °C.

As for B21, the thermal melting temperature was 48.1 °C.

B22 displayed a thermal melting temperature of 49.1 °C.

In turn, B23 showed a thermal melting temperature of 55.3 °C.

In the case of B24, the thermal melting temperature was 41 °C.

Consider B25, for which the thermal melting temperature was 58.4 °C.

Turning to B26, the thermal melting temperature was found to be 64 °C.

In the case of B27, the thermal melting temperature stood at 43.4 °C.

B28 displayed a thermal melting temperature of 59.6 °C.

As to B29, the thermal melting temperature was 62.7 °C.

Sequence B30 gave a thermal melting temperature of 51.2 °C.

Turning to B31, the thermal melting temperature was found to be 61.3 °C.

For the sequence B32, the thermal melting temperature was found to be 62.8 °C.

Sequence B33 had a thermal melting temperature of 61.3 °C.

B34: the thermal melting temperature came out at 53 °C.

As for B35, the thermal melting temperature worked out at 56.6 °C.

With B36, the thermal melting temperature was 59.4 °C.
